Screening data as filed in PubChem.
Rows were chosen to be rich in hits. Some 2.7% of all compounds tested hit in one or more screens of this group.
gsp antagonist: qHTS for Antagonists of gsp, the Etiologic Mutation Responsible for Fibrous Dysplasia/McCune-Albright Syndrome: qHTS; 340,000 tested, 0.4% active; gsp-mutant cells, cAMP HTRF, 30 min; Potency, µM (titrated, usually from 76.9 µM), without a hit: at the top dose activity change, negative = inhibition, actives largely listed as inhibitors; calls by dose curve; cell line not stated here;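 also: intracellular cAMP measured with PDE inhibitor Ro 20-1724 present during compound exposure; potency is read from the fitted curve at half-maximal effect; % is scaled to controls: 0 for no effect and ±100 for the full control effect; nearly all actives have a fitted effect of over 65% in size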
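Cells in G418 medium, seeded 16-24 h, 37C; buffer exchange to DPBS + 1 mM CaCl2, 0.5 mM MgCl2, 0.05% BSA; cpds in DMSO + […] (300 uM stock), 30 min 37C; HTRF cAMP detection.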
ClpP mod: qHTS Assay for Activators of ClpP; purified B. subtilis ClpP, FRET peptide cleavage, 20 min; Potency, µM (titrated, usually from 57.5 µM), for inactives: at the top dose activity change, negative = active; ATP-dependent Clp protease proteolytic subunit (Bacillus subtilis (strain 168)), P80244; AID 651965, 2013; 340,000 tested, 1.9% active; active = well fitted falling curve with a large enough effect; inconclusive = small, poorly fitted or top-dose-only effect; inactive = no such curve, though single readings can be large or run the other way; also: potency is read from the fitted curve at half-maximal effect; the source files actives as falling curves though it sought activators and does not explain the sign; nearly all actives have a fitted effect of over 65% in size
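FRET quenching reversal measured ClpP activation: 10 microg/mL B. subtilis ClpP at pH 8 with the FRET-FV decapeptide, read at 430 nm after 320 nm excitation. The 20-min minus 0-min signal was scaled between DMSO/no-enzyme wells and ADEP (5.8 microM final).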
RXFP1 ag: qHTS Assay for Agonists of the Relaxin Receptor RXFP1; Potency, µM (highest dose often 57.5 µM), inactives show top-dose activation, actives largely listed as activators; Relaxin receptor 1 (Homo sapiens), Q9HBX9; 370,000 tested, 0.3% active; HEK293T-RXFP1 cAMP TR-FRET, 30 min; response scale: percent of porcine relaxin response, buffer zero; AID 2676, 2010; active = well fitted activation curve with a large enough effect; inconclusive = small, poorly fitted or top-dose-only effect; also: potency is read from the fitted curve at half-maximal effect; % is scaled to controls: 0 for no effect and ±100 for the full control effect; nearly all actives have a fitted effect of over 60% in size
Target sequence (Q9HBX9 whole entry, looked up): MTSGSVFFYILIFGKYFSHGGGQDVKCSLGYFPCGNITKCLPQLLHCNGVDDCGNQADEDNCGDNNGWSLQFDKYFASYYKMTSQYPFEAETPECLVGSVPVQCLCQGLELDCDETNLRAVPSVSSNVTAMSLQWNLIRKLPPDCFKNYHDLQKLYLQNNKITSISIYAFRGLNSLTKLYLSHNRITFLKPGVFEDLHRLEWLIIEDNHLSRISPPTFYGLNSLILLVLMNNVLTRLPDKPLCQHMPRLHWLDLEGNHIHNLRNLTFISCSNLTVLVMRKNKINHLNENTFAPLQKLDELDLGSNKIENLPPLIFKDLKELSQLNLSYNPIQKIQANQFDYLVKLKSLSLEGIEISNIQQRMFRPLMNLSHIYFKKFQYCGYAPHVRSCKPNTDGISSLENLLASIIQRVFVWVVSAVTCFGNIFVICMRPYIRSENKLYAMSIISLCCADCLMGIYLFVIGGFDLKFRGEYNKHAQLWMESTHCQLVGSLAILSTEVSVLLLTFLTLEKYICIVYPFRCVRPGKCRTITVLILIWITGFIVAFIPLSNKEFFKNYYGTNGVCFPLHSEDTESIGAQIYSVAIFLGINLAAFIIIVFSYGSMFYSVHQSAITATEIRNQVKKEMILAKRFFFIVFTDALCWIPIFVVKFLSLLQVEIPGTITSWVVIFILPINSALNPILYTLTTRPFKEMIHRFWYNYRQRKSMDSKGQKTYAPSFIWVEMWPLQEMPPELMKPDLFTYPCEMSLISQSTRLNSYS
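Agonist response is measured as cAMP accumulation in an RXFP1-transfected HEK293T line under PDE4 inhibition. Values are scaled between buffer-only and 29 nM porcine relaxin, and EC50s come from standard Hill equation fits.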
RXFP1 antag: qHTS Assay for Antagonists of the Relaxin Receptor RXFP1 | HEK293-RXFP1, relaxin-stimulated cAMP HTRF, 30 min; active compounds read low | activity change, negative = inhibition, % at 57.5 µM | 350,000 tested, 0.59% active;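 active = activity change of -60% or lower, but not beyond a set lower limit; inconclusive = change between -60% and -40%, or beyond the set limit; inactive = change above -40%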; also: % is scaled to controls: 0 for no effect and ±100 for the full control effect
gsp agonist: qHTS for Agonist of gsp, the Etiologic Mutation Responsible for Fibrous Dysplasia/McCune-Albright Syndrome: qHTS; gsp mutant cells, cAMP HTRF, 30 min; Potency, µM (titrated, usually from 76.9 µM), without a hit: at the top dose activation (cAMP increase), usual class: activators; 340,000 tested, 0.13% active; active = well fitted activation curve with a large enough effect; inconclusive = small, poorly fitted or top-dose-only effect, or another doubt; inactive = no such curve, though single readings can be large or run the other way; cell line not stated here;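 also: phosphodiesterase inhibitor Ro 20-1724 added with compounds to block cAMP breakdown; potency is read from the fitted curve at half-maximal effect; nearly all actives have a fitted effect of over 60% in size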
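Cells stably selected in G418 were plated at 2000/well, grown 16-24 hr, then given compounds in DMSO with the PDE inhibitor […] (300 uM solution added) for 30 min at 37C; cAMP was read by HTRF.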
pAkt inh: HTS Assay for Inhibitors of Akt Phophorylation: Primary Screen; 360,000 tested, 0.32% active; Neuro2A IGF-stimulated pAkt S473 HTRF, 20 min; active compounds read low; AID 651550, 2012; activity change, % for hits at 50 µM; in the data active = activity change below about -80%; inconclusive = mostly about -51% to -80%; also: % is scaled to controls: 0 for no effect and ±100 for the full control effect
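Neuro2A cells in DMEM with 0.5% FBS, overnight at 37 deg C, given compound at single 50 µM final, then IGF (6 nM final) for 20 min at 37 deg C. Lysed; phospho-Akt Ser473 by HTRF after 24 h, 665/615 ratio.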
* hit, by the source's call; i = inactive; ? = inconclusive; nt = not tested or not shown; [ ] = dose if it differs, or a comment.

SMILES	gsp antagonist	ClpP mod	RXFP1 ag	RXFP1 antag	gsp agonist	pAkt inh
O=C(Nc1cccc(-c2cn3cccnc3n2)c1)c1ccc2c(c1)OCO2	-13%	28µM*	3%	11	14%	i
O=C(NC1CCOc2ccccc21)C1CCCC1 (configuration not stated)	3%	nt	1%	-2	-23%	i
Cc1cc(-c2nnc(CCC(=O)NCc3cc(F)cc(C(F)(F)F)c3)o2)no1	5%	28µM*	3%	-1	-3%[15.4 µM]	i
C#CCN(Cc1ccc(OC)cc1)S(=O)(=O)C=C	nt	0%	nt	nt	nt	nt
C/C(=N\NC(=O)c1ccc(N)cc1)C1CC1	7%	-4%	0%	3	-19%	i
COc1ccc(OCC(=O)Nc2ccc(-c3nc4cc(Cl)ccc4o3)cc2)cc1	nt	-12%	22%	-4	nt	nt
CCn1c(SCC(=O)Nc2ccc(NC(C)=O)cc2)nc2c1c(=O)n(C)c(=O)n2C	7%	nt	16µM*	23	64%[15.4 µM]	i
O=C(O)c1ccc(N=Nc2c(O)[nH]c3ccccc23)cc1	28µM*	nt	-1%	-1	?	i
O=C(c1cc(Cl)nc2ccccc12)N1CCN(S(=O)(=O)c2cccc(C(F)(F)F)c2)CC1	-3%	nt	-1%	-77*	14%[15.4 µM]	i
CCc1ccc2occ(CC(=O)Nc3c(C(=O)Nc4ccc(C)cc4)oc4ccccc34)c2c1	nt	261%	7%	-1	nt	nt
CSCC[C@H](NC(=O)c1cc([N+](=O)[O-])ccc1Cl)c1nc2ccccc2[nH]1	-6%	1%	2%	9	1%	i
CN(C)c1cccc(C(=O)n2cc(C(=O)c3cc(F)ccc3O)cn2)c1	2%	48%	2%	-9	-52%	i
CC(=O)Nc1ccc(S(=O)(=O)NC(CC(=O)N(C)Cc2ccccc2)C(C)C)cc1 (configuration not stated)	3%	14µM*	2%	2	-10%	i
CCc1nc2ccc(C(=O)NCCc3ccc(SC)cc3)cc2nc1CC	nt	-3%	16%	-29	nt	nt
COc1ccc(-c2ccc(OC)c([C@H]3[C@H]4C=CC[C@@H](C)[C@@H]4C(=O)N3Cc3ccccc3)c2)cc1	1%	25µM*	0%	nt	nt	i
CN1CCc2c1nc1ccccc1c2NC(=O)CN1CCCC1	-2%	nt	0%	-14	-29%	i
CN1CCN(S(=O)(=O)c2ccc3c(c2)C(C)(C)C(=O)N3C)CC1	4%	0%	5%	-3	-34%	i
CCCC(=O)N1c2ncnn2C2(CCCCC2)[C@@H]2CCCC[C@@H]21	nt	-1%	-2%	-10	nt	nt
CCOC(=O)c1cn(-c2ccccc2)nc1-c1cccnc1	-10%	?	3%	-13	15%	i
COC(=O)C1=C(C)N=C2SC(C#N)=C(N)N2C1c1cccc(OC)c1 (configuration not stated)	-6%	0%	2%	5	-36%	-115%*
CC1Cc2ccccc2N1C(=O)COc1nc2ccccc2nc1N1CCOCC1 (configuration not stated)	3%	28µM*	3%	nt	-32%	i
CCOc1ccc(NC(=O)Cn2nnc(-c3ccccc3NC(=O)C3CC3)n2)cc1	7%	2%	1%	-2	-16%	-126%*
Cc1ccc(C)c(-c2csc(NC(=O)C3=COCCO3)n2)c1	-22%	nt	0%	6	-3%[15.4 µM]	i
CCn1c(COc2cccc(C)c2)nnc1SCC(=O)Nc1cccc(C(=O)OC)c1	28µM*	-2%	1%	-5	-2%	i
Cc1cc(-c2ccccc2)nc(N2CCC(C(=O)NCc3ccccc3Cl)CC2)n1	nt	nt	23%	nt	nt	nt
SMILES	gsp antagonist	ClpP mod	RXFP1 ag	RXFP1 antag	gsp agonist	pAkt inh
Cc1cccc(C(=O)N2CCN(c3ccccn3)CC2)c1	0%	-22%	-1%	-17	-8%	i
CCc1ccc(N(CC(=O)NC2CCCCC2)C(=O)CCC(=O)Nc2ccccn2)cc1	-16%	16µM*	-4%	7	17%[15.4 µM]	i
Cc1sccc1Br	nt	nt	nt	13	nt	nt
CC/C=C(\C(=O)N[C@H]1C(=O)N2C(C(=O)OCOC(=O)C(C)(C)C)=C(COC(N)=O)CS[C@H]12)c1csc(N)n1	nt	nt	nt	-6	nt	nt
Cc1ccc(Nc2nc(N)c(C#N)c(CC#N)c2C#N)cc1	2%	-21%	12%	11	?	i
COc1cc(C)c(C(=O)CC(=O)c2c(C)cc(OC)cc2C)c(C)c1	-5%	nt	nt	-66*	11%	i
Cc1ccc(-c2nc3n(n2)Cc2ccccc2-3)cc1	-8%	-1%	2%	-12	12%[15.4 µM]	i
O=C(Nc1ccccc1C(=O)O)c1cccc(NC(=O)c2ccccc2Br)c1	0%	nt	2%	-19	-20%	i
COCCCn1c(=N)c(C(N)=S)cc2c(=O)n3cccc(C)c3nc21	-7%	nt	nt	4	46%[15.4 µM]	i
Brc1ccc2c(c1)OCCOCCOc1cc(Br)ccc1OCCOCCOCCO2	50µM*	-1%	0%	-38	-9%	i
Cc1ccc(-c2nnc3ccc(SC(C)C(=O)O)nn23)cc1 (configuration not stated)	15%	-22%	?	nt	10µM*	i
O=C1OC(NC(=O)c2ccccc2)C(n2cc(CO)nn2)=C1Cl (configuration not stated)	9%	-2%	0%	9	6%	-114%*
CC(C)NC(=O)c1cc2cc(Br)ccc2oc1=O	-7%	-3%	-3%	6	-22%	i
O=C(Cc1ccc(-n2c(=S)[nH]c3ccccc3c2=O)cc1)N1CCN(c2ccccc2)CC1	-22%	0%	0%	?	-11%	i
Cc1nnc2sc(-c3cccc4ccccc34)nn12	5%	22µM*	4%	-12	0%	i
O=C(CSc1nc2c([nH]c3ccccc32)c(=O)n1-c1ccc(Cl)cc1)c1ccccc1	nt	-12%	1%	nt	nt	nt
CC(NC(=O)/C(C#N)=C/c1ccc([N+](=O)[O-])o1)c1ccccc1 (configuration not stated)	-25%	-1%	0%	-75*	-1%	i
O=C1CC(N2CCN(Cc3ccccc3)CC2)C(=O)N1 (configuration not stated)	13%	-2%	3%	1	-2%	i
CCn1c(SCc2ccc(F)cc2Cl)nc(=O)c2c(C(=O)OC)cc(C3CC3)nc21	nt	-3%	0%	-84*	nt	nt
